The values below come from PubChem BioAssay.

The nature of assay [1]: inhibitors of TNFa-induced NFkB p65 translocation, primary screen, imaging, HUVEC, MLSMR starter and 10KST1 sets (AID 438;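 active = inhibition above 20% together with a positive visual image hit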;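 note: compound added about 3h40 before a 20 min TNFalpha stimulation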;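 for inhibition: signal is the nuclear over cytoplasmic p65 intensity ratio per well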). Particulars: HUVEC TNFa-induced p65 nuclear translocation; cell count: measured here: nuclei count (cytotoxicity indicator), at 2.08 µM; inhibition: at 2 µM, stronger effect = higher value, 0% TNFa-plus-vehicle, 100% no-TNFa wells.
Assay [2] can be described thus: reduction of polyQ htt aggregates in cells – imaging, exon1htt(103Q)mCFP cells, high-content imaging, primary screen (AID 483;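 active = visual image review flags a hit and inhibition of aggregation exceeds 20%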;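 note: compound exposure lasted 3 days before fixation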;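 for nuclei count: percent of the per-plate median nuclei count of sample wells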). The settings on record: exon1htt(103Q)mCFP cell line, aggregate imaging, at 2 µM; inhibition of aggregation: stronger effect = higher value; nuclei count: measured here: cell count, toxicity.
The nature of assay [3]: endothelial E-selectin expression blockers – imaging, HUVEC, immunofluorescence, MLSMR starter and 10KST1 sets, primary screen (AID 487;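 active = visually confirmed hit in the image check and inhibition above 20%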;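 for inhibition: signal is fraction of cell area covered by stained E-selectin grains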;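 for nuclei count: 100% = median nuclei count of all wells on the same plate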). The settings on record: HUVEC TNFalpha-induced E-selectin immunofluorescence imaging, at 2 µM; inhibition: stronger effect = higher value; nuclei count: measured here: cell number, toxicity.
For assay [4], the target named is Voltage-gated potassium channel subunit beta-2 (Rattus norvegicus) (UniProt P62483). Put plainly: inhibitors of rat Kvbeta2 reductase activity – biochemical, NADPH fluorescence, primary screen (AID 622;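 active = fluorescence slope higher than the sample average by over 3 SD, cut at about -0.22 in these data, passing the limit was not always enough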;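 note: slope of raw intensity against log time taken from 70 to 1610 s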). The settings on record: recombinant KvBeta, 4-cyanobenzaldehyde reduction, at 10 µM, stronger effect = higher value.
Sequence of Voltage-gated potassium channel subunit beta-2 (Rattus norvegicus) (P62483 whole entry, looked up): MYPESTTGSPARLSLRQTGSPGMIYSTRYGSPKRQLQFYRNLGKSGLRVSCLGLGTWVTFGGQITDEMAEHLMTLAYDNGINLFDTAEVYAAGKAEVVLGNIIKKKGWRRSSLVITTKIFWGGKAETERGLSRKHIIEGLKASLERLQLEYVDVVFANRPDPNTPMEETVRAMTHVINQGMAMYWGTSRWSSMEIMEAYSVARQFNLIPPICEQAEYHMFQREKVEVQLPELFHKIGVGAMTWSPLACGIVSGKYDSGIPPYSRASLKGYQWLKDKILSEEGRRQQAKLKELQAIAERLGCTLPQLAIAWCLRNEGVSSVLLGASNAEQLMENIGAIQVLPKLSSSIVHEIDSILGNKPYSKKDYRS
Assay [5] has the same target. The experiment in a line: enhancers of rat Kvbeta2 NADPH turnover – biochemical, NADPH fluorescence, primary screen (AID 623;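 active = NADPH fluorescence slope more negative than the mean of all samples by about 3 SD, 99.7% confidence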;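 note: fluorescence intensity change per second fitted from 20 to 320 s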). Particulars: Recombinant KvBeta, NADPH fluorescence decrease slope, 10 min; at 10 µM; stronger effect = lower value.
In assay [6] the target is Alpha-2C adrenergic receptor (Homo sapiens) (UniProt P18825). The experiment in a line: compounds altering alpha2C-coupled GIRK flux – cell-based, HEK293 alpha2C/GIRK1/2, thallium flux, primary screen (AID 624).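 Note: slope of fluorescence ratio to pre-addition baseline per second over 15 to 24 s.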 Particulars: thallium flux BTC fluorescence, at 10 µM, actives lie on both sides.
Sequence of Alpha-2C adrenergic receptor (Homo sapiens) (P18825 whole entry, looked up): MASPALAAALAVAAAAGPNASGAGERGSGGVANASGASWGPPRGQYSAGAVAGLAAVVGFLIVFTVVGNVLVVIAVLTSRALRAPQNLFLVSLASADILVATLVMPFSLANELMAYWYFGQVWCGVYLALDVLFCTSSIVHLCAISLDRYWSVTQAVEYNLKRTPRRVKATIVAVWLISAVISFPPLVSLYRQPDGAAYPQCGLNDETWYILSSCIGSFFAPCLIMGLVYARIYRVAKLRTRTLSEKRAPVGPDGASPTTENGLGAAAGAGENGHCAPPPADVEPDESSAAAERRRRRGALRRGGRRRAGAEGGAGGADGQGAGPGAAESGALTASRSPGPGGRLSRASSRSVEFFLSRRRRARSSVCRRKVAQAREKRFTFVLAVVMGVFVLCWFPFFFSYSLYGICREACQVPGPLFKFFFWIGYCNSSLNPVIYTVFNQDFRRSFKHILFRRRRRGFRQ
Assay [7] in a line: blockers of RIG-like receptor reporter activation – cell-based, Sendai virus stimulus, luciferase, 10K MLSCN set, TLR/RLR signaling modifier project, primary screen (AID 602276;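 active = inhibition at or above 50% at 10 µM; inactive = inhibition below 50%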;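 note: firefly luciferase from ISG56 promoter only with Renilla not read in this screen; 0% = Sendai virus plus DMSO and 100% = medium plus DMSO without virus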). The settings on record: HEK293 RL24 IRF3 luciferase reporter, at 10 µM, stronger effect = higher value.
The nature of assay [8]: TLR3 IRF3 reporter activation blockers – cell-based, poly I:C stimulus, luciferase, 10K MLSCN set, primary screen (AID 602277;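 active = inhibition of the reporter signal at or above 50%; inactive = inhibition below 50%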). Particulars: HEK293-TLR3 RL24 IRF3 luciferase reporter, at 10 µM, stronger effect = higher value.

The source made the active and inactive calls.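 Rule for the calls, unless noted: active = fluorescence slope after compound addition differing from the mean of all screened samples at 99.7% confidence, in either direction; inactive = the rest.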

In the case of `COc1cccc(C2=NOC(C(=O)Nc3cc(C)nn3-c3ccccc3)C2)c1OC` (centres undefined), the cell count in assay [1] worked out at 570. Further, the inhibition was -6.2% (inactive) in assay [1], -19.4% (inactive) in assay [3], 16.2% (inactive) in assay [7] and 23.8% (inactive) in assay [8]. Besides, the inhibition of aggregation in assay [2] was -1.5% (inactive). Moreover, the nuclei count in assay [2] was determined as 105%; in assay [3], 107%. For the same compound, the fluorescence slope in assay [4] is -0.586 (inactive). The NADPH fluorescence slope in assay [5] is -5.4e-05 (inactive). For the same compound, the slope in assay [6] was 0.00584 (inactive).

For `CCC(C)(C)n1nnnc1C(c1ccc(OC)c(OC)c1)N1CCN(c2ccccc2)CC1` (centres undefined), the cell count in assay [1] turned out to be 252. The inhibition in assay [1] is 10.9% (inactive); in assay [3], 1.7% (inactive); in assay [7], 18.8% (inactive); in assay [8], 39.6% (inactive). For the same compound, the inhibition of aggregation in assay [2] is 0.9% (inactive). Moreover, the nuclei count amounted to 80.9% in assay [2] and 94.4% in assay [3]. Further, the fluorescence slope in assay [4] is -0.473 (inactive). The NADPH fluorescence slope in assay [5] is -0.000151 (inactive). For the same compound, the slope in assay [6] is 0.0062 (inactive).

Turning to `CC(=O)c1ccc(NC(=O)CCc2c(C)nc3ncnn3c2C)cc1`, the cell count in assay [1] worked out at 363. The inhibition in assay [1] is 0% (inactive); in assay [3], -31.1% (inactive); in assay [7] it was -9.29% (inactive); in assay [8], -11.6% (inactive). For the same compound, the inhibition of aggregation in assay [2] is 11.4% (inactive). The nuclei count in assay [2] was 103%; in assay [3], 113%. Further, the fluorescence slope in assay [4] is -0.498 (inactive). The NADPH fluorescence slope in assay [5] is -2.9e-05 (inactive). In addition, the slope in assay [6] was 0.00573 (inactive).

As for `O=C(Nc1cc(C(F)(F)F)ccc1Cl)C1CCN(c2nnc(-n3cccc3)s2)CC1`, the cell count in assay [1] worked out at 329. Also, the inhibition is -2.9% (inactive) in assay [1], -114% (inactive) in assay [3], 17.2% (inactive) in assay [7] and 9.28% (inactive) in assay [8]. The inhibition of aggregation in assay [2] is 6.1% (inactive). Moreover, the results for the nuclei count in assay [2] and in assay [3] were 84.2% and 126%, respectively. For the same compound, in assay [4], the fluorescence slope was -0.39 (inactive). The NADPH fluorescence slope in assay [5] is -5.6e-05 (inactive). In assay [6], the slope is 0.00662 (inactive).

For `Cc1sc2nc(SCC(=O)Nc3c(C)n(C)n(-c4ccccc4)c3=O)n(C)c(=O)c2c1C`, the cell count in assay [1] is 556. The inhibition in assay [1] was -8.3% (inactive); in assay [3], 13.4% (inactive); in assay [7], 5.86% (inactive); in assay [8], -5.09% (inactive). In addition, the inhibition of aggregation in assay [2] is 9% (inactive). Moreover, the nuclei count was 74.8% in assay [2] and 118% in assay [3]. Further, the fluorescence slope in assay [4] is -0.376 (inactive). In addition, the NADPH fluorescence slope in assay [5] is 1e-05 (inactive). Further, in assay [6], the slope was 0.00842 (inactive).

Turning to `CC(=O)Nc1ccc(S(=O)(=O)N2CCN(c3cc(C)nc4ccccc34)CC2)cc1`, the cell count in assay [1] was found to be 730. Besides, the inhibition in assay [1] is -9.1% (inactive); in assay [3], -87.3% (inactive); in assay [7], 5.87% (inactive); in assay [8], 13.2% (inactive). Further, the inhibition of aggregation in assay [2] is 35.3% (inactive). The nuclei count was 123% in assay [2] and 120% in assay [3]. Besides, in assay [4], the fluorescence slope was -0.31 (inactive). In addition, the NADPH fluorescence slope in assay [5] is -7.9e-05 (inactive). For the same compound, in assay [6], the slope was 0.00466 (inactive).

`CCOc1ccc(/C=N/n2cnnc2)cc1`: the cell count in assay [1] worked out at 442. Besides, the inhibition in assay [1] is -2.2% (inactive); in assay [3], 17.6% (inactive); in assay [7] it was 8.22% (inactive); in assay [8], 20.1% (inactive). Besides, in assay [2], the inhibition of aggregation was -4.7% (inactive). Further, the figures for the nuclei count in assay [2] and in assay [3] were 89.4% and 117%, respectively. Also, in assay [4], the fluorescence slope is -0.402 (inactive). Further, the NADPH fluorescence slope in assay [5] was -9.1e-05 (inactive). In addition, the slope in assay [6] was 0.00521 (inactive).

With `O=C(Cn1nc(Cc2cccnc2)c2ccccc2c1=O)Nc1ccc2c(c1)OCO2`, the cell count in assay [1] stood at 576. Further, the inhibition in assay [1] was 3% (inactive); in assay [3], -9.3% (inactive); in assay [7] it was 10.9% (inactive); in assay [8], 18.1% (inactive). In addition, the inhibition of aggregation in assay [2] was 22.2% (inactive). Moreover, the nuclei count was 109% in assay [2] and 98.3% in assay [3]. Further, the fluorescence slope in assay [4] was -0.55 (inactive). The NADPH fluorescence slope in assay [5] was -3.9e-05 (inactive). Besides, the slope in assay [6] is 0.00644 (inactive).

As to `CC(=O)NC1CC2CCCC(C1)N2CC(=O)Nc1ccccc1` (centres undefined), the cell count in assay [1] turned out to be 302. Besides, the inhibition in assay [1] is 9.6% (inactive); in assay [3] it was 26.1% (inactive); in assay [7], -13.6% (inactive); in assay [8], -5.22% (inactive). Moreover, the inhibition of aggregation in assay [2] was 3.9% (inactive). Also, the figures for the nuclei count in assay [2] and in assay [3] were 89.5% and 93.9%, respectively. Besides, the fluorescence slope in assay [4] is -0.565 (inactive). In addition, the NADPH fluorescence slope in assay [5] was -2.4e-05 (inactive). Besides, the slope in assay [6] was 0.00646 (inactive).

Turning to `CC(=O)Nc1ccc(NC(=O)c2cc(C)nn2-c2ccccc2)cc1`, the cell count in assay [1] worked out at 687. The inhibition in assay [1] is -6.1% (inactive); in assay [3], -36.4% (inactive); in assay [7], -3.81% (inactive); in assay [8] it was 0.294% (inactive). In addition, the inhibition of aggregation in assay [2] was -15.3% (inactive). For the same compound, the nuclei count in assay [2] is 112%; in assay [3], 129%. The fluorescence slope in assay [4] is -0.539 (inactive). In addition, the NADPH fluorescence slope in assay [5] is -1.7e-06 (inactive). The slope in assay [6] was 0.00394 (inactive).

Regarding `COCCn1c(C)c(C(=O)O)sc1=S`, in assay [1], the cell count is 279. The inhibition in assay [1] was 3.8% (inactive); in assay [3], -4.7% (inactive); in assay [7], 9.55% (inactive); in assay [8], -6.08% (inactive). Besides, the inhibition of aggregation in assay [2] was 8.1% (inactive). In addition, the nuclei count in assay [2] is 86.9%; in assay [3] it was 104%. Besides, the fluorescence slope in assay [4] is -0.416 (inactive). Further, the NADPH fluorescence slope in assay [5] is 5e-06 (inactive). In assay [6], the slope was 0.00261 (inactive).

For the compound `CCSc1ccccc1C(=O)NCc1ccc(S(N)(=O)=O)cc1`, the cell count in assay [1] worked out at 327. Also, the inhibition is 1.1% (inactive) in assay [1], -78.4% (inactive) in assay [3], 18.1% (inactive) in assay [7] and 16.5% (inactive) in assay [8]. Further, in assay [2], the inhibition of aggregation was -5.9% (inactive). The nuclei count in assay [2] amounted to 104%; in assay [3], 120%. The fluorescence slope in assay [4] is -0.435 (inactive). For the same compound, in assay [5], the NADPH fluorescence slope was -4.5e-05 (inactive). Also, the slope in assay [6] is 0.00523 (inactive).

On to `CSCC[C@@H](Nc1nc(-c2ccccc2)nc2c1oc1ccccc12)C(=O)O`, for which, in assay [1], the cell count was 322. Moreover, the inhibition in assay [1] is 1.9% (inactive); in assay [3], -92.1% (inactive); in assay [7], 4.35% (inactive); in assay [8] it was 41% (inactive). Besides, the inhibition of aggregation in assay [2] was -20.9% (inactive). The nuclei count turned out to be 83.4% in assay [2] and 123% in assay [3]. The fluorescence slope in assay [4] was -0.442 (inactive). The NADPH fluorescence slope in assay [5] was 9.3e-06 (inactive). For the same compound, the slope in assay [6] was 0.00719 (inactive).

For the compound `Cn1c(=O)oc2cc(S(=O)(=O)N3CCCC(C(=O)NCC4COc5ccccc5O4)C3)ccc21` (centres undefined), the cell count in assay [1] was found to be 751. Also, the inhibition was -1.9% (inactive) in assay [1], -40.9% (inactive) in assay [3], -12.4% (inactive) in assay [7] and -5.33% (inactive) in assay [8]. In assay [2], the inhibition of aggregation was -6.6% (inactive). Also, the results for the nuclei count in assay [2] and in assay [3] were 105% and 124%, respectively. In addition, the fluorescence slope in assay [4] was -0.575 (inactive). The NADPH fluorescence slope in assay [5] was 1.7e-05 (inactive). Besides, the slope in assay [6] was 0.00726 (inactive).
